Measurements: PubChem BioAssay AID1159580 (chemical genetic matrix, 2015)
The whole screen tested about 5,500 compounds, of which about 2,000 (36%) were called active. Inconclusive results (about 18%) are left out. No stated cut-off is given here; in the data, active means normalized growth mostly below about 0.91 (no sharp cut-off); inconclusive means no clear call, values can overlap the other calls; inactive means mostly above about 0.92. The list shows a part of the results.

Assay: chemical genetic growth profiling, strain panel (AID 1159580);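 further: tested at 20 µM; growth read once vehicle control cultures reached saturation at 30 °C; 1 = growth at the plate median or of vehicle wells; lower values mean less growth of the strain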
Conditions: growth OD
[1] = S. cerevisiae deletion strains, locus YDR150W, strain NUM1, hits give low values
[2] = S. cerevisiae deletion strains, locus YNL322C, strain KRE1, hits give low values
[3] = S. cerevisiae deletion strains, locus YPL241C, strain CIN2, hits give low values

Measured: normalized growth

O=C(O)/C=C1\CCCc2ccccc2C1O (stereo unspecified)
inactive: S. cerevisiae deletion strains, locus YAL013W, strain DEP1, hits give low values 1.01 | S. cerevisiae deletion strains, locus YBR021W, strain FUR4, hits give low values 1.01 | S. cerevisiae deletion strains, locus YBR229C, strain ROT2, hits give low values 0.965 | S. cerevisiae deletion strains, locus YCL029C, strain bik1, hits give low values 0.982 | S. cerevisiae deletion strains, locus YDL035C, strain GPR1, hits give low values 0.993 | S. cerevisiae deletion strains, locus YDL074C, strain BRE1, hits give low values 0.96 | S. cerevisiae deletion strains, locus YDL101C, strain DUN1, hits give low values 0.988 | S. cerevisiae deletion strains, locus YDL134C, strain PPH21, hits give low values 0.992 | S. cerevisiae deletion strains, locus YDL185W, strain tfp1, hits give low values 0.945 | S. cerevisiae deletion strains, locus YDL192W, strain arf1, hits give low values 0.977 | S. cerevisiae deletion strains, locus YDR101C, strain arx1, hits give low values 0.993 | [1] 0.991 | S. cerevisiae deletion strains, locus YDR162C, strain NBP2, hits give low values 0.987 | S. cerevisiae deletion strains, locus YDR318W, strain mcm21, hits give low values 0.985 | S. cerevisiae deletion strains, locus YDR388W, hits give low values 0.989 | S. cerevisiae deletion strains, locus YDR502C, strain sam2, hits give low values 0.976 | S. cerevisiae deletion strains, locus YEL061C, strain CIN8, hits give low values 0.995 | S. cerevisiae deletion strains, locus YER110C, hits give low values 0.982 | S. cerevisiae deletion strains, locus YER155C, strain BEM2, hits give low values 1.01 | S. cerevisiae deletion strains, locus YER167W, strain BCK2, hits give low values 0.998 | S. cerevisiae deletion strains, locus YGL078C, strain dbp3, hits give low values 0.992 | S. cerevisiae deletion strains, locus YGL086W, strain mad1, hits give low values 0.991 | S. cerevisiae deletion strains, locus YGL248W, strain PDE1, hits give low values 0.979 | S. cerevisiae deletion strains, locus YGR078C, strain PAC10, hits give low values 1 | S. cerevisiae deletion strains, locus YGR135W, strain pre9, hits give low values 0.98 | S. cerevisiae deletion strains, locus YGR229C, strain SMI1, hits give low values 0.997 | S. cerevisiae deletion strains, locus YGR252W, strain gcn5, hits give low values 0.962 | S. cerevisiae deletion strains, locus YHR030C, strain SLT2, hits give low values 1.01 | S. cerevisiae deletion strains, locus YHR079C, strain IRE1 (second series), hits give low values 0.992 | S. cerevisiae deletion strains, locus YHR094C, strain hxt1, hits give low values 0.984 | S. cerevisiae deletion strains, locus YHR129C, strain ARP1, hits give low values 0.992 | S. cerevisiae deletion strains, locus YHR200W, strain rpn10, hits give low values 0.989 | S. cerevisiae deletion strains, locus YIL066C, strain RNR3, hits give low values 0.996 | S. cerevisiae deletion strains, locus YIL073C, strain SPO22, hits give low values 0.974 | S. cerevisiae deletion strains, locus YIL125W, strain kgd1, hits give low values 0.975 | S. cerevisiae deletion strains, locus YIR030C, strain dcg1, hits give low values 0.988 | S. cerevisiae deletion strains, locus YJL095W, strain BCK1, hits give low values 1.01 | S. cerevisiae deletion strains, locus YJL134W, strain LCB3, hits give low values 0.986 | S. cerevisiae deletion strains, locus YJL168C, strain set2, hits give low values 0.986 | S. cerevisiae deletion strains, locus YJL187C, strain SWE1 (second series), hits give low values 0.99 | S. cerevisiae deletion strains, locus YJR043C, strain POL32, hits give low values 0.998 | S. cerevisiae deletion strains, locus YJR075W, strain HOC1, hits give low values 0.985 | S. cerevisiae deletion strains, locus YKL009W, strain mrt4, hits give low values 0.955 | S. cerevisiae deletion strains, locus YKL068W, hits give low values 0.981 | S. cerevisiae deletion strains, locus YKL085W, strain MDH1 (second series), hits give low values 0.98 | S. cerevisiae deletion strains, locus YKL085W, strain MDH1, hits give low values 0.98 | S. cerevisiae deletion strains, locus YKL190W, strain CNB1, hits give low values 0.996 | S. cerevisiae deletion strains, locus YKR001C, strain vps1, hits give low values 0.978 | S. cerevisiae deletion strains, locus YLR039C, strain RIC1, hits give low values 0.944 | S. cerevisiae deletion strains, locus YLR058C, strain SHM2, hits give low values 0.988 | S. cerevisiae deletion strains, locus YLR102C, strain apc9, hits give low values 0.977 | S. cerevisiae deletion strains, locus YLR262C, strain YPT6, hits give low values 0.937 | S. cerevisiae deletion strains, locus YLR268W, strain sec22, hits give low values 0.984 | S. cerevisiae deletion strains, locus YLR330W, strain CHS5, hits give low values 0.998 | S. cerevisiae deletion strains, locus YLR342W, strain FKS1 (second series), hits give low values 0.983 | S. cerevisiae deletion strains, locus YLR371W, strain rom2, hits give low values 0.975 | S. cerevisiae deletion strains, locus YLR418C, strain cdc73, hits give low values 0.989 | S. cerevisiae deletion strains, locus YML016C, strain PPZ1, hits give low values 0.964 | S. cerevisiae deletion strains, locus YML032C, strain rad52, hits give low values 0.982 | S. cerevisiae deletion strains, locus YML124C, strain tub3, hits give low values 0.992 | S. cerevisiae deletion strains, locus YMR078C, strain ctf18, hits give low values 0.977 | S. cerevisiae deletion strains, locus YMR223W, strain ubp8, hits give low values 0.991 | S. cerevisiae deletion strains, locus YMR263W, strain SAP30, hits give low values 0.952 | S. cerevisiae deletion strains, locus YMR307W, strain GAS1, hits give low values 0.991 | S. cerevisiae deletion strains, locus YNL067W, strain RPL9B, hits give low values 0.998 | S. cerevisiae deletion strains, locus YNL128W, strain TEP1, hits give low values 0.976 | S. cerevisiae deletion strains, locus YNL153C, strain GIM3, hits give low values 0.998 | S. cerevisiae deletion strains, locus YNL233W, strain BNI4, hits give low values 1.01 | S. cerevisiae deletion strains, locus YNL250W, strain rad50, hits give low values 0.979 | S. cerevisiae deletion strains, locus YNL271C, strain bni1, hits give low values 0.987 | S. cerevisiae deletion strains, locus YNL298W, strain CLA4, hits give low values 0.964 | S. cerevisiae deletion strains, locus YNL307C, strain MCK1, hits give low values 0.986 | [2] 0.986 | S. cerevisiae deletion strains, locus YNR052C, strain pop2, hits give low values 0.989 | S. cerevisiae deletion strains, locus YOL006C, strain TOP1, hits give low values 0.983 | S. cerevisiae deletion strains, locus YOL012C, strain htz1 0.943 | S. cerevisiae deletion strains, locus YOL147C, strain pex11, hits give low values 0.991 | S. cerevisiae deletion strains, locus YOR061W, strain CKA2, hits give low values 0.974 | S. cerevisiae deletion strains, locus YOR069W, strain VPS5, hits give low values 1 | S. cerevisiae deletion strains, locus YOR136W, strain idh2, hits give low values 0.995 | S. cerevisiae deletion strains, locus YOR144C, strain elg1, hits give low values 0.991 | S. cerevisiae deletion strains, locus YOR184W, strain ser1, hits give low values 0.985 | S. cerevisiae deletion strains, locus YOR316C, strain cot1, hits give low values 0.975 | S. cerevisiae deletion strains, locus YPL055C, strain LGE1, hits give low values 0.971 | [3] 0.997 | S. cerevisiae deletion strains, locus YPR119W, strain clb2, hits give low values 0.995 | S. cerevisiae deletion strains, locus YPR141C, strain kar3, hits give low values 0.964 | S. cerevisiae deletion strains, locus YPR163C, strain tif3, hits give low values 0.99 | S. cerevisiae deletion strains, locus YPR167C, strain met16, hits give low values 0.987 | S. cerevisiae deletion strains, strain wtn01, hits give low values 0.98 | S. cerevisiae strains, strain wild type, hits give low values 0.991

Nc1ncnc2c1nc(Sc1ccc(Cl)cc1)n2C1OC2COP(=O)(O)O[C@@H]2[C@@H]1O (stereo partly specified)
inactive: S. cerevisiae deletion strains, locus YAL040C, strain CLN3, hits give low values 0.98 | [1] 0.999 | S. cerevisiae deletion strains, locus YDR363W, strain ESC2, hits give low values 1.01 | S. cerevisiae deletion strains, locus YER002W, strain NOP16, hits give low values 0.984 | S. cerevisiae deletion strains, locus YNL175C, strain NOP13, hits give low values 1.01 | S. cerevisiae deletion strains, locus YNL197C, strain WHI3, hits give low values 1.02 | S. cerevisiae deletion strains, locus YNL224C, strain SQS1, hits give low values 0.995 | [2] 0.996 | S. cerevisiae deletion strains, locus YOR083W, strain WHI5 (second series), hits give low values 1.02 | [3] 1
